Pol beta inh – blocks human DNA polymerase beta activity; P06746; Pol beta primer extension/strand displacement, fluorescence kinetic; Potency, µM (titrated, usually from 114 µM), usual class: inhibitors; 340,000 tested, 1.3% active
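Human Pol beta at 10 nM; strand-displacement substrate 50 nM final. Compound exposure 15 min at room temperature before start, reaction 10 min at room temperature.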
Pol iota inh – inhibitors of human DNA polymerase iota; Pol iota fluorescent replication assay, 10 min; Potency, µM (top dose mostly 115 µM), most hits filed as inhibitors; AID 588590; Q9UNA4; 390,000 tested, 1% active
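Fluorescent replication assay read twice, at 0 min and 10 min after adding 50 nM (final) substrate. Enzyme (10 nM) and compounds were first incubated 15 min at room temperature; enzyme-free buffer wells were negative controls.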
Pol kappa inh – DNA polymerase kappa (human) inhibition; purified Pol kappa, fluorescent DNA synthesis assay, 10 min; Potency, µM (doses to about 107 µM), usual class: inhibitors; 400,000 tested, 0.53% active
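Pol kappa 10 nM + cpd, 15 min RT; start w/ substrate 50 nM final; fluorescence kinetic read, 0 and 10 min. Neg ctrl: buffer, no enzyme.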
POLH inh – blocks human DNA polymerase eta activity. AID 588591. Potency, µM (doses to about 114 µM), actives largely listed as inhibitors. 390,000 tested, 1.2% active. recombinant Pol eta, fluorescent DNA replication assay
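Fluorescent replication assay: 50 nM final substrate added after a 15 min room-temperature compound preincubation with 10 nM enzyme. Signal taken at 0 min and again at 10 min.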
TDP1 inh – inhibitors of human tyrosyl-DNA phosphodiesterase TDP1. recombinant TDP1, AlphaScreen DNA substrate cleavage. Potency, µM (top dose mostly 130 µM), most hits filed as inhibitors. 350,000 tested, 0.28% active. AID 485290; note: nearly all actives have a fitted effect of over 40% in size
Target sequence (Q9NUW8 whole entry, looked up): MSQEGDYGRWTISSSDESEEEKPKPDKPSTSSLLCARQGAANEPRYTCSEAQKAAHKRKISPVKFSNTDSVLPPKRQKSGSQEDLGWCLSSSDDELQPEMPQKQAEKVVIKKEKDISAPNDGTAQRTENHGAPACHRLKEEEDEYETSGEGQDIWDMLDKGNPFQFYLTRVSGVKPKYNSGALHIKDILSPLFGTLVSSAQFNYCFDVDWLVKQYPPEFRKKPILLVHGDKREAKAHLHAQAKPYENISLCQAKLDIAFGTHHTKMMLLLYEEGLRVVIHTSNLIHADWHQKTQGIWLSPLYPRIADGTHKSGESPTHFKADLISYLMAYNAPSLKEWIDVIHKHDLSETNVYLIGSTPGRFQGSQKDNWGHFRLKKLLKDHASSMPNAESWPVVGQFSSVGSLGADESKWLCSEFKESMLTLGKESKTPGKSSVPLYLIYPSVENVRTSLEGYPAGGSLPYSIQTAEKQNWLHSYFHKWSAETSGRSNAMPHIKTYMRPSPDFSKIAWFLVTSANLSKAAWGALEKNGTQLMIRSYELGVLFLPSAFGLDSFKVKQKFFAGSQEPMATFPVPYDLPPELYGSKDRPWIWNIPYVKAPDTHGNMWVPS
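AlphaScreen read-out: signal falls as enzyme removes the 3' tyrosine-FITC from a 5'-biotinylated DNA oligo (15 nM, 5 min, RT). Enzyme was E. coli-made recombinant Tdp1 at 1 nM, exposed to compound for 15 min beforehand; beads 10 ug/ml, 10 min.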
FEN1 inhibitor – human FEN1 inhibition; P39748; 390,000 tested, 0.35% active; Potency, µM (doses to about 114 µM), usual class: inhibitors; Recombinant FEN1 flap cleavage, fluorescence, 15 min; note: nearly all actives have a fitted effect of over 65% in size
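Enzyme 10 nM, 15 min RT preincubation with compound; start with substrate 50 nM final; reads at 0 and 15 min; qHTS titration, four-parameter Hill fit.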
A number is an active result; . = inactive; ? = inconclusive; / = no result given; [ ] = another dose, or the depositor's remark. The list is not random: actives were taken first. Their share in the collection is about 2.4%. Calls come from the whole dose curve; as a rule, active = well fitted curve in the direction sought with a large enough effect; inconclusive = small, poorly fitted or top-dose-only effect, or another doubt; inactive = no such curve, though single readings can be large; an effect the other way counts as inactive or inconclusive.

SMILES	Pol beta inh	Pol iota inh	Pol kappa inh	POLH inh	TDP1 inh	FEN1 inhibitor
Nc1cccc2cccnc12	/	?	.	/	/	.
O=C(N/N=C/c1c(O)ccc2ccccc12)Nc1ccccc1	/	.	.	.	/	.
COC(=O)c1ccccc1S(=O)(=O)N1CCC(C(=O)OCc2ccc([N+](=O)[O-])cc2)CC1	/	.	.	.	/	.
COc1ccc(-c2nc3ccc(C4=C(C)CC(=O)NN4)cc3[nH]2)cc1	/	/	.[19.4 µM]	/	/	/
O=C(CSc1ccccn1)Nc1cccc(NC(=O)CSc2ccccn2)n1	10µM	?	.	.	/	.
Cc1c2c(c(O)c3c(O)cccc13)C(=O)O[C@H]2C1C(N(C)C)C(O)=C(C(N)=O)C(=O)[C@H]1O (stereo partly specified)	/	/	0.47µM	/	/	/
COc1ccc(NC(=O)Cn2c(=O)n(Cc3ccccc3Cl)c(=O)c3cc(OC)c(OC)cc32)cc1	.	.	.	.	.	.
COc1cc(O)c2c(=O)c(O)c(-c3ccc(O)c(O)c3)oc2c1	/	/	0.95µM	/	.	/
CCCCC(CC)CNC(=O)C1CCC(CNS(=O)(=O)c2cccc3nsnc23)CC1 (stereo unspecified)	.	.	.	.	.	.
COc1cccc(NC(=O)C2CCN(C(=O)N3CC(C)Oc4ccccc43)CC2)c1 (stereo unspecified)	.	.	.	.	.	.
Cc1cccc(C(=O)NC2CCN(C#N)CC2)c1	/	/	/	/	.	/
O=C(O)COc1ccc(Br)cc1/C=C1/SC(=O)N(CC(=O)N2CCCC2)C1=O	.	?	.	.	.	.
O=C(O)c1ccc(N2C(=O)CCCC2=O)cc1	.	.	.	.	/	.
COCc1ccc(CN2CCc3c([nH]c4ccccc34)C2C(C)(C)C)o1 (stereo unspecified)	20µM	.	.	.	.	.
Cc1ccc(N(C)C(=O)Cn2nc(Cc3ccncc3)c3ccccc3c2=O)cc1C	.	.	.	.	.	.
Nc1[nH]c(=S)[nH]c(=O)c1N	/	.	.	/	/	.
O=C1c2ccccc2-c2onc3c(Oc4ccccc4)cc(O)c1c23	35.5µM	/	/	/	.	/
Cc1nn2c(=O)cc(COC(=O)c3ccccc3NC(=O)C(C)C)nc2s1	.	.	.	79µM	.	.
O=C1c2cccc3cccc(c23)N1Cc1cccc(F)c1	.	.	.	.	79µM	.
O=C(O)c1c[nH]c2ccc(S(=O)(=O)N3CCN(c4ccc(F)cc4)CC3)cc2c1=O	20µM	?	?	89µM	.	?
Oc1ccc(CNCc2ccccc2F)c2cccnc12	/	/	/	/	.	/
COc1ccc(CN2CCN(C(=O)CCC(=O)c3ccc(C)s3)CC2)cc1OC	/	89µM	.	25µM	.	.
COC(=O)c1ccc(COc2ccc3c(C)c(C)c(=O)oc3c2)o1	56µM	?	.	.	.	.
Cc1occc1C(=O)N1CCN(c2ccc([N+](=O)[O-])cc2)CC1	40µM	?	.	.	.	.
C[C@H]1CN([C@@H](C)CO)C(=O)CCCn2nncc2CO[C@@H]1CN(C)Cc1ccncc1	/	/	/	.	/	/
SMILES	Pol beta inh	Pol iota inh	Pol kappa inh	POLH inh	TDP1 inh	FEN1 inhibitor
O=C(COc1ccccc1/C=C\c1nc(O)c([N+](=O)[O-])c(=O)[nH]1)Nc1ccccc1	.	?	.	28µM	.	.
O=C(NCc1ccco1)C1c2ccccc2Oc2ccccc21	18µM	?	?	7.9µM	/	.
COc1ccccc1N1CCN(C(=O)N2CCOCC2)CC1	.	89µM	.	.	.	.
CC(=O)c1ccc(CCCCCCCCCC(=O)O)s1	.	.	.	?	.	.
CC[C@H](C)[C@H](NC(=O)[C@H](CCC(=O)O)NC(=O)[C@H](C)NC(=O)[C@@H](NC(=O)[C@H](Cc1cnc[nH]1)NC(=O)[C@@H](NC(=O)[C@H](CCC(=O)O)NC(=O)[C@H](C)NC(=O)[C@@H](NC(=O)[C@H](CC(C)C)NC(=O)[C@H](Cc1cnc[nH]1)NC(=O)[C@H](Cc1cnc[nH]1)NC(=O)[C@H](CC(C)C)NC(=O)[C@H](Cc1c[nH]c2ccccc12)NC(=O)[C@H](Cc1ccccc1)NC(=O)[C@H](CCCNC(=N)N)NC(=O)[C@H](CCCNC(=N)N)NC(=O)[C@H](CCCNC(=N)N)NC(=O)[C@H](CC(C)C)NC(=O)[C@H](CC(=O)O)NC(=O)[C@H](CCC(N)=O)NC(=O)[C@@H](NC(=O)[C@H](CO)NC(=O)[C@H](CCCCN)NC(=O)CNC(=O)[C@H](CCCCN)NC(=O)[C@H](CC(=O)O)NC(=O)[C@H](Cc1cnc[nH]1)NC(=O)[C@H](CC(C)C)NC(=O)[C@H](CC(C)C)NC(=O)[C@H](CCC(N)=O)NC(=O)[C@@H](NC(=O)[C@H](CCC(=O)O)NC(=O)[C@H](CO)NC(=O)[C@@H](NC(=O)[C@H](C)N)C(C)C)[C@@H](C)CC)[C@@H](C)CC)[C@@H](C)CC)[C@@H](C)CC)[C@@H](C)O)C(=O)O	/	/	.	/	.	/
CC(C)(C)OC(=O)Cc1nnc(-c2cc3ccccc3[nH]2)o1	/	/	/	/	.	/
O=C1CN(C(=O)/C=C/c2ccco2)c2ccccc2N1	?	?	.	?	45µM	.
CCOC(=O)N1CCN(c2cc(NCCC(=O)O)c3c4c(onc24)-c2ccccc2C3=O)CC1	25µM	?	18µM	3.2µM	.	?
CCOC(=O)c1[nH]c(C)c(C(=O)Nc2ccccc2F)c1C	.	.	.	25.1µM	.	.
O=C(NCc1ccccc1)c1ccc(Cn2cc(C(F)(F)F)ccc2=O)cc1	.	.	.	.	.	.
COc1ccccc1/C=C/C1=NC(=C\C=C/c2ccccc2)/C(=O)O1	20µM	?	.	?	.	.
COc1ccc(CN2CCN(C(=O)c3cccc(OC)c3OC)CC2)cc1OC	.	.	.	.	.	.
NNC(=S)NCc1ccco1	.	20µM	.	.	/	.
CCOc1ccc(CC(=O)Nc2c(C(=O)c3ccc(F)cc3)oc3ccccc23)cc1OCC	.	.	.	.	.	.
O=C(CSc1nc2ccccc2o1)Nc1nc2ccc(Br)cc2s1	?	.	.	?	.	.
COc1cc(/C=N/NC(=O)c2cc(-c3ccccc3Cl)nc3ccccc23)cc(OC)c1O	/	.	.	.	/	.
CC(C)=C1CCC(C)CC1=NNC(N)=S (stereo unspecified)	/	.	.	.	/	.
O=C(Nc1ccccc1Cl)NN1CCCCCC1	/	.	.	.	/	.
COc1ccccc1C1CC(=O)Oc2cc3c(cc21)OCO3 (stereo unspecified)	/	/	14µM	/	/	/
Cc1ccc(Cl)cc1NC(=S)N(Cc1ccco1)C(C)c1cccs1 (stereo unspecified)	.	79µM	.	.	.	.
